FEN1 inh-1: qHTS Assay for the Inhibitors of Human Flap endonuclease 1 (FEN1); P39748; Recombinant FEN1 flap cleavage, fluorescence, 15 min; AID 588795, 2011; 390,000 compounds, 0.35% hits; Potency, µM (highest dose often 114 µM), without a hit: top-dose activity change, negative = inhibition, most hits filed as inhibitors; further: on the % scale 0 is the no-effect control and ±100 the full control effect; nearly all actives have a fitted effect of over 65% in size
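Reaction started by adding substrate (50 nM final) to 10 nM enzyme after 15 min room-temperature compound preincubation. Reads at 0 and 15 min, with data normalized and fitted to a four-parameter Hill equation.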
POLH inh: qHTS for Inhibitors of Polymerase Eta; DNA polymerase eta (Homo sapiens), Q9Y253; recombinant Pol eta, fluorescent DNA replication assay; Potency, µM (doses to about 114 µM), for inactives: at the top dose activity change, negative = inhibition, most hits filed as inhibitors; 390,000 compounds, 1.2% hits; further: on the % scale 0 is the no-effect control and ±100 the full control effect
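Fluorescent replication assay: 50 nM final substrate added after a 15 min room-temperature compound preincubation with 10 nM enzyme. Signal taken at 0 min and again at 10 min.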
Pol kappa inh: qHTS for Inhibitors of Polymerase Kappa; DNA polymerase kappa (Homo sapiens), Q9UBT6; purified Pol kappa, fluorescent DNA synthesis assay, 10 min; Potency, µM (titrated, usually from 107 µM), for the others: top-dose activity, negative = inhibition, hits mostly inhibitors; 400,000 compounds, 0.53% hits; further: on the % scale 0 is the no-effect control and ±100 the full control effect
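First, compounds were pin-transferred onto 10 nM Pol kappa. After 15 min at room temperature, substrate was added to 50 nM final. Fluorescence was then measured kinetically at 0 and 10 min.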
Pol beta inh: qHTS Assay for Inhibitors of DNA Polymerase Beta; P06746; Pol beta primer extension/strand displacement, fluorescence kinetic; Potency, µM (doses to about 114 µM), for inactives: at the highest dose activity change, negative = inhibition, actives largely listed as inhibitors; 340,000 compounds, 1.3% hits; AID 485314, 2010; further: on the % scale 0 is the no-effect control and ±100 the full control effect
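Homogeneous kinetic assay of primer extension and strand displacement by 10 nM Pol beta, preincubated 15 min at room temperature with compound before 50 nM substrate (final) was added. Read at 0 and 10 min; four-parameter Hill fit.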
POLI inh: qHTS for Inhibitors of Polymerase Iota. DNA polymerase iota (Homo sapiens), Q9UNA4. AID 588590, 2011. Potency, µM (highest dose often 115 µM), for the others: at the highest dose activity, negative = inhibition, usual class: inhibitors. 390,000 compounds, 1% hits. Pol iota fluorescent replication assay, 10 min
Target sequence (Q9UNA4 whole entry, looked up): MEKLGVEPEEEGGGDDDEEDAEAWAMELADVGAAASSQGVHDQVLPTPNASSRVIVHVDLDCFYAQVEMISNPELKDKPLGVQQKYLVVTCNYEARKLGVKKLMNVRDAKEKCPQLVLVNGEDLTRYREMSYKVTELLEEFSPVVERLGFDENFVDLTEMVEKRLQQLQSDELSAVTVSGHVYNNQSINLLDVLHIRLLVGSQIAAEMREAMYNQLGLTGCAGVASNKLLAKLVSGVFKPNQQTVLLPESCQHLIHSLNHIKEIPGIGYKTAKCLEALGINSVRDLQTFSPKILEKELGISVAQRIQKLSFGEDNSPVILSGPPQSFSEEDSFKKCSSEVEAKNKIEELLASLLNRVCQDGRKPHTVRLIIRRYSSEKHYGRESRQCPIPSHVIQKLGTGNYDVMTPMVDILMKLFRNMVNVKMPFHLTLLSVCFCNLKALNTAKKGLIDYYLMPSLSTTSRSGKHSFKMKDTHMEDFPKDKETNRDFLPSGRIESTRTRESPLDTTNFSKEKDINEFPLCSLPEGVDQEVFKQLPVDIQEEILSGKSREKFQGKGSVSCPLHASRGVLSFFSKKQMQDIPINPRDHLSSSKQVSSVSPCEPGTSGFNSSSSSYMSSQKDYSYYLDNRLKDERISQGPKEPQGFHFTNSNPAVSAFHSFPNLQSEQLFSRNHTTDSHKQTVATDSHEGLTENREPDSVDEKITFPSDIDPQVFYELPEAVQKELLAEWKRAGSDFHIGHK
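Pol iota at 10 nM preincubated 15 min with compounds at room temperature; reaction started with fluorescent substrate, 50 nM final. Fluorescence read kinetically at 0 and 10 min; buffer-only wells as negative control.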
WRN helicase inh-1: qHTS for Inhibitors of WRN Helicase; 360,000 compounds, 0.46% hits; Potency, µM (titrated, usually from 114 µM), without a hit: top-dose activity change, negative = inhibition, usual class: inhibitors; WRN helicase unwinding, fluorescent forked duplex, kinetic; Bifunctional 3'-5' exonuclease/ATP-dependent helicase WRN (Homo sapiens), Q14191; further: on the % scale 0 is the no-effect control and ±100 the full control effect; nearly all actives have a fitted effect of over 55% in size
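WRN at 20 nM final was preincubated with compound for 15 min at room temperature; reaction started with 100 nM forked duplex oligonucleotide carrying fluorophore and quencher plus 2 mM ATP (final). Unwinding followed kinetically by red fluorescence (ex 525/em 598 nm).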
FEN1 inh-2: qHTS Assay for the Inhibitors of FEN1: Confirmatory Assay for Cherry-picked Compounds; shares compounds with FEN1 inh-1; Potency, µM, most hits filed as inhibitors; 880 compounds, 79% hits; FEN1 flap cleavage, TAMRA/BHQ2 fluorogenic DNA substrate; further: nearly all actives have a fitted effect of over 60% in size
WRN helicase inh-2: qHTS for Inhibitors of WRN Helicase: Confirmatory Assay for Cherry-picked Compounds. shares compounds with WRN helicase inh-1. WRN helicase DNA unwinding, fluorescence kinetic. Potency, µM (highest dose often 57.1 µM), for inactives: top-dose activity, negative = inhibition, hits mostly inhibitors. 610 compounds, 63% hits. AID 720497, 2013; further: nearly all actives have a fitted effect of over 65% in size
TO DNA binding: qHTS for Inhibitors of WRN Helicase: Thiazole Orange DNA Binding Counterscreen; shares compounds with WRN helicase inh-1; thiazole orange DNA binding displacement, fluorescence; Potency, µM (series often up to 57.1 µM), without a hit: at the top dose activity change, negative = inhibition, hits mostly inhibitors; 610 compounds, 10% hits; AID 720499, 2013;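 further: drop in dye fluorescence marks compound binding to DNA; on the % scale 0 is the no-effect control and ±100 the full control effect; nearly all actives have a fitted effect of over 60% in size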
BLM helicase inh: qHTS for Inhibitors of WRN Helicase: BLM Helicase Counterscreen for WRN Inhibitors; AID 720503, 2013; 610 compounds, 60% hits; Potency, µM (doses to about 57.1 µM), for the others: at the highest dose activity change, negative = inhibition, most hits filed as inhibitors; Recombinant BLM helicase DNA unwinding, red fluorescence; shares compounds with WRN helicase inh-1; further: nearly all actives have a fitted effect of over 60% in size
* hit, by the source's call; ? = inconclusive; · = no result shown. An excerpt weighted towards active compounds, which were near 2.4% of everything screened. The call rests on the fitted dose curve; in most records, active means well fitted curve in the direction sought with a large enough effect; inconclusive means small, poorly fitted or top-dose-only effect, or another doubt; inactive means no such curve, though single readings can be large; an effect the other way counts as inactive or inconclusive. Potency means the concentration at half of the fitted maximal effect.

SMILES	FEN1 inh-1	POLH inh	Pol kappa inh	Pol beta inh	POLI inh	WRN helicase inh-1	FEN1 inh-2	WRN helicase inh-2	TO DNA binding	BLM helicase inh
CCCN1CCC(NC2CCC(O)CC2)CC1 (centres undefined)	4%	-25%	-2%	6%	104%	-14%	·	·	·	·
CN1C(=O)C(=Cc2ccccc2OCCOc2ccc([N+](=O)[O-])cc2)C(=O)N(C)C1=O	-23%	-13%	-9%	0%	?	-17%	·	·	·	·
COc1cc2c(cc1OC)-c1c3c(cc4c1[C@@H](C2)N(C)CC4)OCO3	2.5µM*	-11%	-42%	?	2.8µM*	?	34*	·	·	·
O=C1NC(=O)C(=Cc2ccccc2OCCOc2ccc([N+](=O)[O-])cc2)C(=O)N1	?	?	-5%	21%	?	35µM*	·	?	-16%	?
CN(C)c1ccc(/C=C/c2cc[n+](C)c3ccccc23)cc1	35µM*	?	?	?	79µM*	35µM*	·	17µM*	15µM*	22µM*
CCN1C(=O)C(=C2C=C(C)N(Cc3ccco3)C(C)=C2)C(=O)N(CC)C1=S	-10%	-17%	-5%	3%	37%	-4%	·	·	·	·
COC1C(C)OC(OC2CC(C)(O)Cc3cc4c(c(O)c32)C(=O)c2c(O)cc3c(c2C4=O)OC2OC3(C)C(O)C(N(C)C)C2O)C(OC)C1(C)OC (centres undefined)	16µM*	?	25µM*	·	?	16µM*	4.8*	2.2µM*	446%	?
